# Laboratory results reported in ChEMBL document CHEMBL4513216, “Probing the Open Global Health Chemical Diversity Library for Multistage-Active Starting Points for Next-Generation Antimalarials” (ACS Infect Dis, 2020).
# Hit rate of the full screen: of about 65,000 compounds, about 2,100 (3.2%) showed an effect of 50% or more. The median lay at about -52%. Only a selection was taken, and strong results are over-represented in it overall.
# Test system: Plasmodium falciparum
# Test: Screen against P. falciparum Asexual Blood Stage (ABS), at 5uM
# Format: functional, Dd2
# Settings: tested at 5 uM
row,Structure (SMILES),INHIBITION [%]
1,CCC(=O)Nc1cccc(OCC(=O)N2C[C@H]3CC[C@H]2C3)c1,-137
2,O=C(c1ccccc1)N1C[C@@H]2CCCO[C@@H]2[C@H](N2CCCC2)C1,-41.1
3,O[C@H]1CCN(CC2CC2)[C@H]1Cc1ccncc1,-6.99
4,C[C@@H](N)C(=O)N1CC2(CCNCC2)c2cc(Cl)ccc21,48.2
5,COc1c(CNCC(O)c2cccc(F)c2)c(C(C)C)nn1C (stereo not given),63.5
6,CCOc1cc(Cl)c(CN2CCC3(CCCNC3=O)C2)cc1OC (stereo not given),-15.1
7,Cc1ccsc1C(=O)NCc1ccnc(N2CCN(C)CC2)c1,-35
8,CC(NC(=O)N1CCN(c2ncccn2)CC1)c1ccc(C#N)cc1 (stereo not given),19.1
9,CN(C(=O)c1ccc(S(=O)(=O)NC(C)(C)C)cc1)C1(C#N)CCC1,5.67
10,COc1c(CNC2CCc3ccccc32)c(C)nn1C (stereo not given),33.9
11,COc1ncccc1CNC(=O)c1c(C)oc(C)c1C,32.4
12,Cc1cc2n(n1)CC(CNCc1ccc(OCC3CC3)nc1)CN2 (stereo not given),-101
13,CC(=O)Nc1nc(C(=O)N2CCCC(n3nc(C)nc3C)C2)cs1 (stereo not given),-113
14,COc1cc(Oc2cnc3ccccc3n2)ccc1CN1CCCC1,59
15,CCCc1cncnc1N1CCC(NCc2ccncc2)CC1,66.1
16,CS(=O)(=O)N1CCC2(CC1)CC(NCC1CC1)c1ccccc12 (stereo not given),48.3
17,N#Cc1cccc(C(=O)N2CCN(c3ncccn3)CC2)c1,-150
18,Cc1cc(C)cc(N2CCN(C(=O)CCN3C[C@H]4CC[C@@H]3C4)CC2=O)c1,62.1
19,Cc1cc(N2CCN(C(=O)c3cc(Cl)c[nH]3)CC2)nc(C)n1,-19.7
20,CCc1c(C)nc2cc(C3CCN(Cc4ccc(F)cc4)C3)nn2c1O (stereo not given),14.3
21,O=C(NCC1CCOC1)Nc1ccc(Oc2ccc(F)cc2)nc1 (stereo not given),29.4
22,OC[C@@H]1CCCN1c1nccc(-c2c[nH]nc2-c2ccncc2)n1,68.3
23,COCc1ccccc1NCc1csc(NC(C)=O)n1,-51.9
24,COc1cccc(Cn2cc(N3C(=O)CCC3=O)cn2)c1,-83.8
25,CC(NCCn1cccn1)c1cc(F)ccc1F (stereo not given),0.681
26,CCOC(=O)C1CN(CC2CC2)Cc2ncn(CC)c21 (stereo not given),14
27,Brc1ccc(-c2nnc(CN(Cc3cccs3)CC3CCCO3)o2)s1 (stereo not given),-45.2
28,CC(C)(C)C(=O)N1C[C@H](c2ccsc2)[C@H]2CN(Cc3cccs3)CC[C@H]21,29.8
29,COc1cccc(CNC2CCSC2)c1OC (stereo not given),-18.4
30,CCN(C(C)=O)c1nc(CN2CCCCC2Cn2cncn2)cs1 (stereo not given),9.81
